# Screens deposited in PubChem BioAssay by National Center for Advancing Translational Sciences (NCATS).
# Pin1 inh = blocks the human prolyl isomerase Pin1 | Q13526 | Pin1 FP peptide displacement, HiFluor488, 10 min | Potency, µM (top dose mostly 115 µM), inactives show at the top dose activity, negative = inhibition, most hits filed as inhibitors | hit rate 0.009% among 390,000; active means well fitted inhibition curve with a large enough effect in the polarisation, with a control signal flat, not every such curve was filed as active; inconclusive means small, poorly fitted or top-dose-only effect, or effect the other way, or a change in a side signal; inactive means no such curve, though single readings can be large or run the other way; the % refers to the polarisation; further: potency means the concentration at half of the fitted maximal effect
# Target sequence (Q13526 whole entry, looked up): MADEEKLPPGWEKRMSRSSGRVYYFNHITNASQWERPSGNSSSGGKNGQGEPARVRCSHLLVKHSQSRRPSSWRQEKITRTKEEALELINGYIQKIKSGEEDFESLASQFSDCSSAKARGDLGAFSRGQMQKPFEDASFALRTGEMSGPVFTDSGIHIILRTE
# PGK inhibitor = T. brucei PGK inhibition. Potency, µM (titrated, usually from 57.5 µM), for the others: at the highest dose activity change, negative = inhibition, usual class: inhibitors. hit rate 0.043% among 380,000. PGK/GAPDH coupled, Kinase-Glo luminescence, 60 min. AID 602233; further: potency means the concentration at half of the fitted maximal effect; nearly all actives have a fitted effect of over 60% in size
# Target sequence (P07378 whole entry, looked up): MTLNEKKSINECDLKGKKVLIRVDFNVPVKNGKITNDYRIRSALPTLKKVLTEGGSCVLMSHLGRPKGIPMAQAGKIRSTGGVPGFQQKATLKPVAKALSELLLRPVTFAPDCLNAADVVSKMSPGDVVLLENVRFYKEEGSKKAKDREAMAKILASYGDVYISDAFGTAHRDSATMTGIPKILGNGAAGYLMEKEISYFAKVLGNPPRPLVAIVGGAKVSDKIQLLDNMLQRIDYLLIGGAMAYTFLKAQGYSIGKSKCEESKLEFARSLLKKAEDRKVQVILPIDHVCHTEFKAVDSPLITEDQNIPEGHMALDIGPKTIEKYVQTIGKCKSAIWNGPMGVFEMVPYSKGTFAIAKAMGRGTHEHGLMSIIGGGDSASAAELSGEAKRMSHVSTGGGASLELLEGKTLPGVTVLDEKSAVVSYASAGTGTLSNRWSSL
#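 Luminescent ATP detection (Kinase-Glo Plus) follows a 60-minute room-temperature incubation, with wells lacking PGK as controls. Buffer: 100 mM TEA (pH 7.6), 5 mM MgCl2, 0.01% Tween-20. Coupling enzyme GAPDH (100 nM final) supplies unstable 1,3-BPG in-well.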
# Tb PFK inh = inhibitors of T. brucei phosphofructokinase; T. brucei PFK, ADP-Glo luminescence; Potency, µM (doses to about 57.5 µM), for inactives: top-dose activity, negative = inhibition, actives largely listed as inhibitors; hit rate 0.17% among 330,000; AID 485367;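 further: potency means the concentration at half of the fitted maximal effect; 0% = uninhibited 1x PFK enzyme wells and -100% = no-enzyme wells; nearly all actives have a fitted effect of over 60% in size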
#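 Activity is normalized to no-enzyme wells (full inhibition) and 1.25 nM enzyme wells (no inhibition). Reaction: 0.5 mM F6P, 0.1 mM ATP, 45 min RT, ADP-Glo luminescence; concentration-response curves fitted and classed by quality.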
# PI4K2A inh = blocks human PI4K2A kinase activity. hit rate 0.13% among 420,000. purified PI4K2A, ADP-Glo luminescence, 1 h; hits give low values. Q9BTU6. AID 1346378. activity change, negative = inhibition, % at 76.9 µM; in the data active means activity change below about -50%; inconclusive means mostly about -30% to -49%;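 further: -100% = wells without enzyme as full effect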
#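 PI4K2A activity was measured by ADP-Glo luminescence: enzyme (4 ug/mL stock) and phosphatidylinositol (1.2 mM stock) in Tris pH 7.5/MgCl2/EGTA/Triton X-100 buffer were reacted with ATP (300 microM stock) for one hour at ambient temperature.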
# PI5P4Ka inh = blocks human PI5P4K alpha kinase activity. P48426. PI5P4Kalpha enzyme, ADP-Glo luminescence, 60 min; hits give low values. max response, %. hit rate 1.2% among 330,000. AID 652105; active means max response of -50% or lower; inconclusive means between -30% and -50%; inactive means -30% or higher; further: value at the top dose of about 77 µM
#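 Enzyme plus substrate dispensed, test compounds pinned in, then ATP (5 microM final) added. After 60 min at RT, ADP-Glo reagent 1 for 45 min and reagent 2 for 30 min preceded luminescence imaging.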
# The depositor's hits bear a star; i = inactive; u = inconclusive; x = no result given. Shown is part of a subset that was picked to be rich in hits. Unless noted, the call rests on the fitted dose curve; in most records, active means well fitted curve in the direction sought with a large enough effect; inconclusive means small, poorly fitted or top-dose-only effect, or another doubt; inactive means no such curve, though single readings can be large; an effect the other way counts as inactive or inconclusive. Unless noted, on the % scale 0 is the no-effect control and ±100 the full control effect.
SMILES,Pin1 inh,PGK inhibitor,Tb PFK inh,PI4K2A inh,PI5P4Ka inh
Cc1ccc(-n2c(SCc3cccc(F)c3)nnc2-c2cccc(C)c2)cc1,x,x,x,5.7,x
Cc1ccc(-c2ccc(/C=N\NC(=O)c3cc4c(ccc5ccccc54)o3)o2)cc1[N+](=O)[O-],9.1%,-3.1%,-1.3%,-1.7,u
Cc1cc(N2C(=O)C(O)=C(C(=O)c3cc4ccccc4o3)C2c2cccc(Cl)c2)no1 (stereo not given),u,-4.5%,-1.6%,0.3,-80.5*
Cc1c(N=Cc2cc(Br)cc(Br)c2O)cccc1C(=O)O,u,u,0.6%,-23.4,-58.0*
CC(=O)Nc1ccc(OC2=NS(=O)(=O)c3ccccc32)cc1,0.9%,x,x,x,x
COc1ccc(Cl)cc1C(=O)NNC(=O)C1COc2ccccc2O1 (stereo not given),0.1%,-4.4%,u,5.1,-60.0*
CCc1ccc(-n2cccc2/C=C2/C(=N)N3C(=NC2=O)SN=C3S(C)(=O)=O)cc1,u,-12.2%,0.3%,3.9,-61.3*
CN(CCOC(=O)CSc1ccccc1)C1CN(Cc2cn(Cc3ccccc3F)nn2)S(=O)(=O)C1 (stereo not given),x,x,x,4.6,x
COC(=O)c1c(NC(=O)CN2CCC3(O)CCCCC3C2c2ccccc2OC)sc(C)c1C (stereo not given),-7.3%,-8.4%,1.7%,-0.4,-1.5
NC(=O)C1CCN(c2nccc(-c3ccc4c(c3)OCCCO4)n2)CC1,-0.4%,x,x,x,x
CCCCCCc1c(O)c2ccccc2[nH]c1=O,2.1%,-0.3%,-12.8%,6.0,x
O=C(CSc1nnc(SCc2ccccc2)s1)N/N=C/C=C/c1ccco1,u,-9.5%,u,-21.8,-96.1*
S=c1[nH]c2cc(Cl)c3cccnc3c2o1,8.5%,-4.1%,12.6%,-6.6,-52.7*
C[C@H]1O[C@@H](O[C@H]2CC[C@@]3(C)[C@H](CC[C@@H]4[C@@H]3C[C@@H](O)[C@]3(C)[C@@H](C5=CC(=O)OC5)CC[C@]43O)C2)C[C@H](O)[C@@H]1O[C@H]1C[C@H](O)[C@H](O[C@H]2C[C@H](O)[C@H](O[C@@H]3O[C@H](CO)[C@@H](O)[C@H](O)[C@H]3O)[C@@H](C)O2)[C@@H](C)O1,x,x,x,0.4,x
Cc1ccsc1C1NC(=O)c2ccccc2N1 (stereo not given),-10.7%,6.2%,-6.1%,1.0,-9.3
CCOc1cc(/C=C\c2nc(O)c([N+](=O)[O-])c(=O)[nH]2)ccc1OC(C)C,-4.3%,-3.9%,-6.7%,-4.4,-2.7
CCCN(CC1CC1)C(=O)CSc1nnc(-c2ccncc2)n1-c1ccc(OC)cc1,x,x,x,4.3,x
O=C(CN1C(=O)CCC1=O)Nc1nc2c(F)cc(F)cc2s1,u,-4.2%,x,4.4,-7.6
Cc1cc(Cl)ccc1OCCCC(=O)NO,4.6%,-0.5%,13.5µM*,3.2,8.5
C=CC[C@@H]1NN2C(=O)[C@@H](CCc3ccccc3)[C@@H]3c4ccccc4C=NN3[C@@H]2c2ccccc21,x,x,x,0.7,x
O=C(CSc1nc(NS(=O)(=O)c2ccccc2)cc(=O)[nH]1)Nc1ccc(Cl)cc1,81.7%,u,u,-26.5,u
N#Cc1ccccc1NC(=S)NC(=O)c1cccs1,2.7%,-1.7%,-7.6%,32.5,-56.1*
CC(C)(C)c1cc(C=O)cc(C(C)(C)C)c1O,x,x,x,1.1,x
O=C(CN1C(=O)NC2(CCCCC2)C1=O)Nc1nc2c(F)cc(F)cc2s1,32.4%,0.1%,2.9%,4.1,-50.3*
O=C(NN1CCCC1)NS(=O)(=O)c1ccc(Cl)cc1,x,x,x,-0.4,x
SMILES,Pin1 inh,PGK inhibitor,Tb PFK inh,PI4K2A inh,PI5P4Ka inh
CSC1=NSC2=NC(=O)/C(=C\c3ccc(OC(=O)c4ccco4)cc3)C(=N)N12,30.1%,i,0.0%,0.8,-53.0*
Cn1nc(-c2ccccn2)nc2c(=O)n(C)c(=O)nc1-2,x,u,-10.4%,-63.4*,-6.2
O=C(N/N=C/c1ccc(-c2ccc(Cl)c(C(=O)O)c2)o1)c1cc2c(ccc3ccccc32)o1,x,u,-26.8%,-5.7,-79.8*
O=C1c2cccc3c(O)ccc(c23)C(=O)N1Cc1ccccc1,u,-1.5%,-5.1%,-1.7,-62.7*
Nc1nc(N2CCN(C(=O)c3ccco3)CC2)nc2ccc(Br)cc12,u,8.91µM*,1.2%,4.5,-29.6
Cc1ccc(S(=O)(=O)CCC(=O)OCC(=O)NCc2ccc(F)cc2)cc1,x,-7.6%,x,4.5,-3.3
O=C(Nc1n[nH]c(=S)s1)c1ccc2ccccc2c1,-1.3%,1.5%,-0.7%,3.0,-55.2*
O=c1[nH]c(/C=C\c2ccc(O)c(Cl)c2)nc(O)c1[N+](=O)[O-],3.2%,-0.8%,1.7%,-7.0,-96.9*
O=C(CCN1C(=O)/C(=C\c2ccco2)SC1=S)Nc1ccc(C(=O)O)c(O)c1,u,-20.7%,u,-11.2,-74.0*
CCC1=NN2C(=N)/C(=C/c3ccc(OS(=O)(=O)c4ccccc4)cc3)C(=O)N=C2S1,u,i,2.1%,-8.4,-63.3*
CCc1ccc(NC(=O)c2cnn3c(C)cc(C)nc23)cc1,-3.5%,x,x,x,x
COC(=O)C/C=N/N=C1/NC(=O)/C(=C/C(=O)O)S1,u,-3.7%,4.7%,-21.3,-70.9*
Cc1cccc(/C=C/c2nc3ccccc3c(=O)[nH]2)c1,-6.5%,-8.1%,1.1%,-1.1,-1.0
O=C(/C=C/c1cc[n+](CC(=O)c2ccc3cccc4c3c2CC4)cc1)c1ccc2cccc3c2c1CC3,u,-1.6%,14.0%,0.3,-69.0*
O=C(C1CCCCC1)n1ccc2ccc(-c3ccc4ccn(Cc5ccccc5)c4c3)cc21,x,x,x,-2.2,x
Cc1c(C#N)c(O)n(CCO)c(=O)c1N=Nc1ccc(S(N)(=O)=O)cc1,18.7%,-5.2%,17.2%,-6.6,-19.9
COC(=O)[C@]1(C#N)CC(=O)N(CC(C)C)[C@@H]1c1ccccc1,x,x,x,-0.7,x
Cc1ccc(N2C(=O)c3ccccc3C2C(=O)c2ccc(O)cc2O)cc1 (stereo not given),x,u,u,-11.7,-65.7*
CC(=O)Nc1ccc(NC(=S)Nc2ccccc2)cc1,-1.5%,0.7%,-1.6%,-2.2,0.2
Cc1ccc2nc(-c3ccc(N)cc3)sc2c1,-0.8%,i,-10.2%,-13.5,8.5
CC/C(C)=N/Nc1nc(-c2cc3cccc(OC)c3oc2=O)cs1,u,3.4%,-14.1%,-25.0,-60.2*
Cc1cc2c(s1)c1cnn(Cc3cc(F)cc(F)c3F)c(=O)c1n2C,0.3%,x,x,x,x
Nc1ccc2cccc(O)c2c1,u,-8.7%,x,-26.4,-79.5*
O=C(c1ccccc1)c1cc(-c2ccccc2)on1,0.4%,u,-3.3%,-51.1*,13.8
Oc1c(Br)cc(Br)cc1/C=N/c1nccs1,-10.4%,-4.3%,1.7%,-1.5,-55.3*
Cc1ccc(SCCC(=O)OC(C(=O)NC(N)=O)C(C)C)cc1 (stereo not given),1.6%,i,1.2%,1.3,-67.3*
CC(C)N1CCCCC(NC(=O)c2cccs2)C1=O (stereo not given),x,x,x,-1.9,x
C=CC(=O)Nc1cccc(N(C)c2ccnc(Nc3ccc(N4CCN(C)CC4)cc3)n2)c1,u,10.7%,x,-3.8,-65.2*
